The record followed here is PubChem BioAssay (NCI).

This is part of a sample that, as a whole, favours compounds with a hit. Of some 83,000 tested, about 20% had one in any assay.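 48-hour exposure, single concentration, 96-well plates; percent growth endpoint where 0 means no net growth. Active: below 10.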 A number with no mark means an inactive call. Activity calls are given as the source filed them.

In one test the test system is A549/ATCC NSCLC. Nature of the test: NCI-60 one-dose screen, 48 h (100 = growth as untreated, 0 = no growth, -100 = all killed). The settings on record: 10 µM.
Take `Nc1nc(Cl)nc2c1ncn2C1O[C@H](CO)[C@@H](O)[C@@H]1F` (stereo partly drawn): the growth was 23.4%.

As for `CCC1NC(=O)c2cc(S(N)(=O)=O)c(Cl)cc2N1` (stereo not drawn), the growth was 104%. Same read-out and setting: the result for `CC(=O)O[C@@]12CO[C@@H]1C[C@H](O)[C@@]1(C)C(=O)[C@H](O)C3=C(C)[C@@H](OC(=O)[C@H](O)[C@@H](NC(=O)OC(C)(C)C)c4ccccc4)C[C@@](O)([C@@H](OC(=O)c4ccccc4)C12)C3(C)C` (stereo partly drawn) reads 38.8%. Turning to `CCCc1nc(C(C)(C)O)c(C(=O)O)n1Cc1ccc(-c2ccccc2-c2nn[nH]n2)cc1`, the growth was 99%. Still for that read-out and setting: the result for `Cc1cc(CC(C)CC(C)(C)C)n(O)c(=O)c1` (stereo not drawn) (tested in a mixture with another compound) reads 20.2%; that for `Cc1nc2n(c(=O)c1CCN1CCC(c3noc4cc(F)ccc34)CC1)CCC[C@@H]2O`, 99.3%. The same measure, in the same setting: the result for `COc1cc2cc(Oc3ccc(NC(=O)c4cccc(C(F)(F)F)c4)cc3)c(C)nc2cc1OC` reads 24.1%; that for `CCOC(=O)c1sc2ncnc(Nc3ccc4c(cnn4C(=O)Nc4ccccc4)c3)c2c1C`, 56.7%.

The test system of a further test is 786-0 renal. The test is described as above. The settings on record: 10 µM.
In the case of `O=C1Cc2cc(CCN3CCN(c4nsc5ccccc45)CC3)c(Cl)cc2N1`, the growth is 106%. Still for that read-out and setting: the result for `Nc1ccccc1NC(=O)c1ccc(CCCC(=O)Nc2ccc(C3CC3N)cc2)cc1` (stereo not drawn) reads 38.8%; that for `CC(C)Cc1ccc([C@H](C)C(=O)O)cc1`, 106%; that for `COc1cc2c3c(n(C4CCN(C)CC4)c(=O)c2cc1OC)-c1cc2c(cc1C3=O)OCO2`, 55.4%. The same measure, in the same setting: the result for `CN(C)c1nc(N)c2nccnc2n1` reads 109%; that for `COc1ccc(CCN2CCC(Nc3nc4ccccc4n3Cc3ccc(F)cc3)CC2)cc1`, -96.5% (active). Take `CNC(=O)c1c(I)c(NC(C)=O)c(I)c(C(=O)O)c1I`: the growth is 127%. Still for that read-out and setting: the result for `C[C@H]1[C@H](OC(=O)CCC(=O)O)O[C@@H]2O[C@]3(C)CC[C@H]4[C@H](C)CC[C@@H]1[C@@]24OO3` reads 33.5%; that for `Nc1cc(-c2ccncc2)c[nH]c1=O`, 103%. On the same count and under the same terms, as for `COc1ccc2c(c1)C(CC(=O)NN)CCC2` (stereo not drawn), the figure is 109%; as for `CCCCc1oc2ccccc2c1C(=O)c1cc(I)c(OCCN(CC)CC)c(I)c1`, -90.5% (active). Same read-out and setting: the result for `Clc1ccc2c(c1)C(N1CCNCC1)=Nc1ccccc1O2` reads 56.1%; that for `COc1ccc(Cc2cnc(N)nc2N)cc1OC`, 109%.

For `COc1ccc(C(=O)CSc2nc(-c3cc(OC)ccc3OC)cc(-c3ccc(OC)cc3)c2C#N)cc1`, the growth was 94.4%. On the same count and under the same terms, the result for `Nc1ccc(-c2cccs2)cc1NC(=O)c1ccc(CCCC(=O)Nc2ccc(C3CC3N)cc2)cc1` (stereo not drawn) reads -48% (active); that for `CCCCCOC(=O)Nc1nc(=O)n(C2O[C@H](C)[C@@H](O)[C@H]2O)cc1F` (stereo partly drawn), 106%. Still for that read-out and setting: as for `C[C@@H](O)[C@H]1C(=O)N2C(C(=O)O)=C(SCCN=CN)C[C@H]12`, the figure is 8.8% (active); as for `CCCCC(CC)CN=C(N)NC(N)=NCCCCCCN=C(N)NC(N)=NCC(CC)CCCC` (stereo not drawn), -31.2% (active); as for `CO[C@H]1CC(O[C@@H]2/C(C)=C/C[C@@H]3C[C@@H](C[C@]4(C=C[C@H](C)[C@@H](C5CCCCC5)O4)O3)OC(=O)[C@@H]3C=C(C)[C@@H](O)[C@H]4OC/C(=C\C=C\[C@@H]2C)[C@]43O)O[C@@H](C)C1O[C@H]1C[C@H](OC)[C@@H](O)[C@H](C)O1` (stereo partly drawn), -80.3% (active).

For the molecule `CC1/C=C/C=C/C=C/C=C/C=C/C=C/C=C/C(O[C@@H]2O[C@H](C)[C@H](O)[C@@H](O)[C@@H]2N)CC(O)C(C(=O)O)C(O)CC(=O)CC(O)CC(O)CC(O)CC(=O)CCCC(=O)CC(=O)OC1C(C)CC(C)C(O)CC(=O)c1ccc(N)cc1` (stereo partly drawn), the growth was -94% (active). On to `S=C1N(c2ccccc2)CN(C2CCCCC2)CN1c1ccccc1`, for which the growth is 100%.

As for `C#C[C@]1(O)CCC2C3CCc4cc(OC5CCCC5)ccc4C3CC[C@@]21C` (stereo partly drawn), the growth is 73.5%. The same measure, in the same setting: as for `CC(=O)[C@@]12O[C@](C)(c3ccccc3)O[C@@H]1CC1C3CCC4=CC(=O)CC[C@]4(C)C3CC[C@@]12C` (stereo partly drawn), the figure is 67.9%. On the same count and under the same terms, as for `COc1ccc2nc3cc(Cl)ccc3c(Nc3cc(CN4CCCC4)c(O)c(CN4CCCC4)c3)c2n1`, the figure is 0.406% (active); as for `CCc1cc(Cl)c(OC)c(C(=O)NCC2CCCN2CC)c1O` (stereo not drawn), 97.8%; as for `CCOC(=O)c1sc2ncnc(Nc3ccc(NC(=O)Nc4ccc(Cl)cc4)cc3)c2c1C`, 52.3%. On the same count and under the same terms, as for `Cc1cc(C(C#N)c2ccc(Cl)cc2)c(Cl)cc1NC(=O)c1cc(I)cc(I)c1O` (stereo not drawn), the figure is 20.8%; as for `COc1cc2c3c(n([C@@H]4CCOC4)c(=O)c2cc1OC)-c1cc2c(cc1C3=O)OCO2`, 7.24% (active). For the molecule `C[N+]1(CCCCC[N+]2(C)CCCC2)CCCC1`, the growth was 118%. On the same count and under the same terms, the result for `C=C(NC(=O)C(=C)NC(=O)c1csc(C2=NC3c4csc(n4)C4NC(=O)c5csc(n5)C(C(C)(O)C(C)O)NC(=O)C5CSC(=N5)C(=CC)NC(=O)C(C(C)O)NC(=O)c5csc(n5)C3(CC2)NC(=O)C(C)NC(=O)C(=C)NC(=O)C(C)NC(=O)C(C(C)CC)NC2C=Cc3c(C(C)O)cc(nc3C2O)C(=O)OC4C)n1)C(N)=O` (stereo not drawn) reads 8.49% (active); that for `Nc1nc(Cl)nc2c1ncn2C1O[C@H](CO)[C@@H](O)[C@@H]1F` (stereo partly drawn), -34.1% (active); that for `CN1CCN(c2cc3c(cc2F)c(=O)c(C(=O)O)cn3-c2ccc(F)cc2)CC1`, 97.6%. For the molecule `CCC1NC(=O)c2cc(S(N)(=O)=O)c(Cl)cc2N1` (stereo not drawn), the growth is 116%.

Take `CC(=O)O[C@@]12CO[C@@H]1C[C@H](O)[C@@]1(C)C(=O)[C@H](O)C3=C(C)[C@@H](OC(=O)[C@H](O)[C@@H](NC(=O)OC(C)(C)C)c4ccccc4)C[C@@](O)([C@@H](OC(=O)c4ccccc4)C12)C3(C)C` (stereo partly drawn): the growth is 54%. The same measure, in the same setting: the result for `CCCc1nc(C(C)(C)O)c(C(=O)O)n1Cc1ccc(-c2ccccc2-c2nn[nH]n2)cc1` reads 104%. On the same count and under the same terms, the result for `Cc1cc(CC(C)CC(C)(C)C)n(O)c(=O)c1` (stereo not drawn) (tested in a mixture with another compound) reads 29%; that for `CN1CCN(C2=Nc3ccccc3Oc3ccc(Cl)cc32)CC1`, 87.4%. Same read-out and setting: as for `Cc1nc2n(c(=O)c1CCN1CCC(c3noc4cc(F)ccc34)CC1)CCC[C@@H]2O`, the figure is 107%; as for `COc1cc2cc(Oc3ccc(NC(=O)c4cccc(C(F)(F)F)c4)cc3)c(C)nc2cc1OC`, 45.4%; as for `CCOC(=O)c1sc2ncnc(Nc3ccc4c(cnn4C(=O)Nc4ccccc4)c3)c2c1C`, -2.26% (active).
